Assay outcomes deposited in PubChem BioAssay by several laboratories.
MBD2 DNA inh = blocks human MBD2 binding to methylated DNA. TR-FRET, MBD2 binding to methylated oligonucleotide. inhibition, % at 4.4 µM. AID 686964. 370,000 compounds, 0.31% hits; in the data active = inhibition above about 13%
M18AAP inhibitor = blocks P. falciparum M18 aspartyl aminopeptidase | recombinant PfM18AAP, H-Glu-NHMec fluorogenic cleavage | inhibition, % at 7.35 µM | 290,000 compounds, 1.2% hits | AID 1822;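 active = inhibition above the campaign mean inhibition over all tested compounds plus 3 SD, cut at about 28% in these data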;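 also: 0% = plate median of test compound wells and 100% = 2 mM ZnCl2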
PfG6PD inh = PfG6PD (Plasmodium falciparum) enzyme inhibition | PfGluPho enzyme, NADPH resazurin-diaphorase fluorescence | inhibition, % at 20 µM | 350,000 compounds, 0.78% hits | AID 504690;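 active = inhibition reaching at least a set limit at 20 µM in the primary screen, cut at about 59% in these data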;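 also: 0% = DMSO wells with substrate and 100% = DMSO wells lacking glucose-6-phosphate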
UHRF1 MBD2 ctr = UHRF1 methyl-DNA binding inhibition; UHRF1 binding to methylated oligo, TR-FRET; inhibition, % at 4.4 µM; 370,000 compounds, 0.75% hits; AID 687016; in the data active = inhibition above about 21%;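 also: UHRF1 SRA domain binding a hemimethylated CpG hairpin DNA probe; 0% = median of test compound wells and 100% = reference inhibitor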
Target sequence (Q96T88 whole entry, looked up, the tested form may be a part): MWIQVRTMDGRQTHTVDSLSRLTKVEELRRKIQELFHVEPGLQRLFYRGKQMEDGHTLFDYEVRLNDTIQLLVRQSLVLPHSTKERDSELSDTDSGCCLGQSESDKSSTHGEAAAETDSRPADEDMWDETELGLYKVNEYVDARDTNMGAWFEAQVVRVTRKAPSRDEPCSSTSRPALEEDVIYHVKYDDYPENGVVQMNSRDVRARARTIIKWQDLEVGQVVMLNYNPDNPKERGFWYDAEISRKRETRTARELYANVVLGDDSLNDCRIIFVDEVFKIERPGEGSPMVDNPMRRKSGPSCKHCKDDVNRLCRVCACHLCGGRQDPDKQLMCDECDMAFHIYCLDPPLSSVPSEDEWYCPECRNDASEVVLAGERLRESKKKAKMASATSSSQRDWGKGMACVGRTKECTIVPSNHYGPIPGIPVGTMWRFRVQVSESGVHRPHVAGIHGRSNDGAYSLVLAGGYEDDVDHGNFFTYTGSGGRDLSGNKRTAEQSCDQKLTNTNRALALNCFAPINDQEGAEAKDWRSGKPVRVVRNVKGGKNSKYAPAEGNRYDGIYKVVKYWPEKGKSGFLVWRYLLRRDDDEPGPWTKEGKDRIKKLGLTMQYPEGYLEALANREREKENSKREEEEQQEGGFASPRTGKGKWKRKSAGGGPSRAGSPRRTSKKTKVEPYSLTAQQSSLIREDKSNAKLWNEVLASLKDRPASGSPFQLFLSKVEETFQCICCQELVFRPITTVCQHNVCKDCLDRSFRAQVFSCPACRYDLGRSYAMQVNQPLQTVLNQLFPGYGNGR
PRMT1 inh = PRMT1 (human) inhibition, primary screen; recombinant PRMT1, activity-based probe fluorescence polarization; inhibition, % at 2.79 µM; 370,000 compounds, 1.3% hits;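 active = inhibition above about 21% made by adding two undisclosed values, limit read from the data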
PfG6PD confirm = PfG6PD inhibition, single-dose confirmed; recombinant PfGluPho, NADPH-diaphorase-resazurin fluorescence; AID 504753; inhibition, % at 20 µM; 2,400 compounds, 34% hits; shares compounds with PfG6PD inh;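 active = inhibition of at least 50% at 20 µM in any single replicate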;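 also: 0% = DMSO with substrate and 100% = DMSO lacking glucose-6-phosphate substrate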
Diaphorase 10uM = inhibits diaphorase or oxidizes, flagging false PfG6PD hits; shares compounds with PfG6PD inh; diaphorase-coupled resazurin reduction, fluorescence, NADPH 10 uM; inhibition, % at 20 µM; 820 compounds, 39% hits; AID 504862;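 active = average inhibition reaching 50% or more with the compound at 20 µM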;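 also: resorufin red fluorescence formed as diaphorase reduces resazurin using NADPH; 0% = DMSO with enzyme and 100% = DMSO without enzyme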
Diaphorase 30uM = inhibits diaphorase or oxidizes, flagging false PfG6PD hits; inhibition, % at 20 µM; 820 compounds, 29% hits; shares compounds with PfG6PD inh; Diaphorase/resazurin coupled assay, resorufin fluorescence, 30 uM NADPH;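 active = inhibition averaging 50% or more, tested at 20 µM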;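 also: 0% = DMSO with enzyme and 100% = DMSO wells lacking diaphorase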
* = called active by the depositor; · = no result given. This is a sample that favours compounds with a hit; in the whole collection about 3.3% have one here.

SMILES	MBD2 DNA inh	M18AAP inhibitor	PfG6PD inh	UHRF1 MBD2 ctr	PRMT1 inh	PfG6PD confirm	others
Cc1cccc(NC(=O)c2ccc(N3CCOCC3)c([N+](=O)[O-])c2)n1	-4	-8	70*	-2	-1	19
O=C1Nc2cc(C(=O)NCCCN3CCCC3)ccc2S/C1=C\c1ccccc1	0	-2	105*	7	0	98*	Diaphorase 10uM=-5;Diaphorase 30uM=-16
COc1ccc(C(=O)ON=C2C=C(C)C(=O)C(C)=C2)cc1	-3	1	76*	-1	0	52*	Diaphorase 10uM=13;Diaphorase 30uM=15
N#CCC[C@H]1CC[C@]2(CCCN(C(=O)c3ccc4ccccc4n3)C2)O1	-3	·	·	-3	2	·
Cc1ccc2nc(NNC(=O)c3ccc(S(=O)(=O)N4CCc5ccccc5C4)cc3)sc2c1	-4	27	-28	-4	-3	·
CC1(C)O[C@@H]2[C@H](O1)[C@@H](O)C[C@H]2n1cnc2c(Cl)ncnc21	4	·	·	1	0	·
COc1ccc(CCCC(=O)NCC(=O)N/N=C/c2cc(Cl)ccc2OC)cc1	-6	0	83*	0	-2	55*	Diaphorase 10uM=59*;Diaphorase 30uM=53*
NC(=O)c1cccc(-c2coc3c(C(=O)NCc4ccccc4)cccc23)c1	2	·	·	-1	6	·
COc1ccc(Nc2nc(C)cc(C)c2C#N)c(OC)c1	2	0	-7	1	0	·
COc1ccc(-n2cc(C(=O)O)c3ccccc3c2=O)cc1	6	-11	-11	1	-3	·
COc1cc(C(=S)N2CCN(c3cccc(Cl)c3)CC2)ccc1O	-5	23	48	-3	1	20
Cc1cc(C)nc(/N=c2/ssnc2Cl)c1	-3	29*	98*	-2	7	26
C[C@@H]1CN(S(=O)(=O)C(C)(C)C)[C@@H](CCO)/C1=C\CCO	5	·	·	2	1	·
CCCN(Cc1cc2cc(OC)ccc2[nH]c1=O)C(=O)c1ccco1	1	-2	-8	-2	2	·
Cc1cc(N2CCN(C(=O)Oc3ccc(-c4ccccc4)cn3)CC2)c2ccccc2n1	-2	·	·	5	-3	·
CN(C)c1ccc(C(=S)NCc2ccco2)cc1	2	5	63*	-4	3	3
COc1ccc(N2C(=O)c3n[nH]c(C)c3C2c2ccc(F)cc2)cc1 (stereo not drawn)	-6	·	·	1	2	·
CCOC(=O)c1c(C)[nH]c(C)c1C(=O)CSc1nc2ccccc2[nH]1	3	8	-6	-1	-1	·
COc1cc(-n2c3nc4ccccc4nc3c3c(=O)n(Cc4ccco4)cnc32)cc(OC)c1OC	·	8	·	·	·	·
COC(=O)[C@]12C[C@H](CC(=O)N3CCSCC3)C(=O)N(Cc3ccc(Cl)cc3Cl)C1=C[C@H](COCc1ccccc1)O[C@@H]2C	-2	·	·	2	-2	·
COc1ccc(C(C)(O)c2nc(-c3ccc(N(C)C)cc3)cs2)cc1 (stereo not drawn)	-6	·	·	1	0	·
O=C(CCc1nnc(-c2ccccc2)o1)NCc1c(F)cccc1F	-2	2	6	-1	1	·
O=C(Cn1cc(COc2cc(F)cc(F)c2)nn1)c1ccc(O)cc1	-3	·	-15	8	-4	·
O=C(NCCCc1ccccc1)[C@H](Cc1c[nH]c2ccccc12)NC1(C(=O)NCCc2c[nH]c3ccccc23)CCC1	-2	·	·	1	-2	·
O=C(C1=C(c2ccccc2)C(=O)c2ccccc2C1=O)c1ccccc1	5	0	116*	3	4	79*	Diaphorase 10uM=84*;Diaphorase 30uM=81*
SMILES	MBD2 DNA inh	M18AAP inhibitor	PfG6PD inh	UHRF1 MBD2 ctr	PRMT1 inh	PfG6PD confirm	others
COCCN(Cc1nc2ccccc2c(=O)[nH]1)C(=O)COc1c(C)cc(Cl)cc1C	5	·	72*	0	-5	35
COc1cccc(CNc2ccc3[nH]c(=O)[nH]c3c2)c1OCc1ccccc1Cl	5	-39	65*	1	14	50*	Diaphorase 10uM=-3;Diaphorase 30uM=0
COc1ccc2c(c1)sc1nc(-c3ccccc3)cn12	0	0	98*	4	8	26
CCC(C)c1ccccc1NC(=O)COc1ccc(-n2cnnn2)cc1 (stereo not drawn)	1	·	-7	1	-1	·
COc1ccc(OC)c(C2CC(=O)N3CN(c4ccc(C)c(Cl)c4)CSC3=C2C#N)c1 (stereo not drawn)	-2	18	78*	-1	10	14
COc1ccc(-c2nnn3c2Cn2c4ccccc4c(=O)n2[C@@H](C(C)C)C3)cc1	9	·	·	2	-5	·
N#CC1=C2SCN(c3ccccc3)CN2C(=O)CC1c1cccs1 (stereo not drawn)	3	37*	71*	-9	19	36
O=S(=O)(Nc1cccc(S(=O)(=O)N2CCCC2)c1)c1ccc(Br)cc1	0	·	-39	0	-3	·
CCOC(=O)C1(Cc2ccccc2)CCN(C2Cc3ccccc3C2)CC1	2	9	2	2	-3	·
CCCCN1C(=O)C2ON(c3ccccc3C)C(c3ccco3)C2C1=O (stereo not drawn)	·	-15	73*	·	·	19
CCCCN1C(=O)C(NC(C)=O)c2cc(Br)ccc21 (stereo not drawn)	6	15	0	2	6	·
COC(=O)[C@]12C[C@H](CC(=O)NCC34CC5CC(CC(C5)C3)C4)C(=O)N(Cc3ccc4c(c3)OCO4)C1=C[C@H](C(C)C)O[C@@H]2C1CC1	0	·	·	-1	2	·
COc1ccc2c(c1)CCc1cc(C(=O)N3CCN(c4ccc(N5CCOCC5)nn4)CC3)sc1-2	·	-2	77*	·	·	41
Cc1ccc(N2CCN(C(=S)c3ccc(-c4ccccc4[N+](=O)[O-])o3)CC2)cc1	-6	7	60*	-4	3	29
CCc1c(C)nc2c(Br)cccc2c1SCCC#N	-1	-8	59*	3	6	-5
COc1cc(CNc2ccc3[nH]c(=O)[nH]c3c2)ccc1OCc1ccc(Cl)cc1	2	-12	63*	-1	9	37
O=C(CSC1=NCCS1)Nc1cccc2ccccc12	2	5	9	-1	21	·
COC(=O)c1ccccc1N/C=C1\CCc2c(c(C)nn2-c2ccccn2)C1=O	-2	20	74*	0	18	64*	Diaphorase 10uM=12;Diaphorase 30uM=-4
NC(Cc1ccc(O)cc1)C(=O)NN=Cc1ccccc1O (stereo not drawn)	2	·	·	-2	-2	·
COc1ccc(NC(=O)n2ncc3c(C)cccc32)cc1	1	1	69*	-1	0	20
